# Compounds with a hit are over-represented: about 11% of the library has one in this group of screens.
# HPGD inh = inhibitors of human 15-hydroxyprostaglandin dehydrogenase (HPGD) | purified HPGD, NADH fluorescence kinetic, PGE2 substrate | Potency, µM, for inactives: at the top dose activity change, negative = inhibition, most hits filed as inhibitors | actives 4.3% (n = 150,000); also: potency is read from the fitted curve at half-maximal effect
# Target sequence (P15428 whole entry, looked up): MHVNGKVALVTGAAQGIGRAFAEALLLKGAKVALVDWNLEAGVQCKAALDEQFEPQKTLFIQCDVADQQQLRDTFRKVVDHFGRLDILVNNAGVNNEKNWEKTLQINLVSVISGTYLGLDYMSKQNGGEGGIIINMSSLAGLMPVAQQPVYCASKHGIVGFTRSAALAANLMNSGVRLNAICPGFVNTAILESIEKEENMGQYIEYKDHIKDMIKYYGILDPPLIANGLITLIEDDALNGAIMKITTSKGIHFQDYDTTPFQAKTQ
#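 NADH formation kinetics: reaction with 30 uM PGE2 and 1 mM NAD+ (final), 20 nM enzyme, Tris-HCl pH 8 with Tween 20, after 15 min compound preincubation at room temperature. Fluorescence change, last versus first of five reads.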
# ALDH1A1 block = inhibitors of human aldehyde dehydrogenase 1A1 | Potency, µM (top dose mostly 75.3 µM), without a hit: at the highest dose activity, negative = inhibition, actives largely listed as inhibitors | Purified ALDH1A1, NADH fluorescence, propionaldehyde substrate | AID 1030 | actives 7.3% (n = 220,000) | P00352;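 also: potency is read from the fitted curve at half-maximal effect; plate controls were no enzyme wells and a reference inhibitor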
# PNC assembly inh = inhibitors of perinucleolar compartment assembly. activity change (PNC), negative = inhibition, % at 10 µM. AID 2417. actives 3.1% (n = 140,000). PC3M PTB-GFP, PNC prevalence imaging, 16 h; active compounds read low;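 active = readout at or below -70, meaning at least 70% loss of cells showing the perinucleolar compartment, a nuclear body marking cancer cells; inconclusive = readout between -30 and a set limit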;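 also: plate controls were DMSO wells for no effect and camptothecin positive control wells for full effect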
#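 Compounds are pinned in duplicate onto adhered PC3M cells stably expressing GFP-tagged PTB and incubated 16 h at 37 C. Cells are then fixed, nuclei stained with Hoechst, and PNC-positive cells counted.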
# * = called active by the depositor; ? = inconclusive; / = not tested or not shown; ! = not confirmed by another sample; [ ] = dose if it differs, or a comment. Unless noted, calls follow the shape of the dose curve; as a rule, active = well fitted inhibition curve with a large enough effect (not every such curve was filed as active); inconclusive = small, poorly fitted or top-dose-only effect, or another doubt; inactive = no such curve, though single readings can be large or run the other way. Unless noted, % is scaled to controls: 0 for no effect and ±100 for the full control effect.
SMILES,HPGD inh,ALDH1A1 block,PNC assembly inh
N#CC(Cl)(Cl)Cl,-3%,20µM*,/
Cc1ccc2c(c1)CC1(CN2C)C(=O)NC(=O)N(c2cc(C)ccc2C)C1=O (centres undefined),-16%,1.8µM*,-15
Cc1o[nH]c(=O)c1C[C@H](N)C(=O)O,4%,-4%,/
COc1ccc(-n2c(SC)nc3ccccc3c2=O)cc1,1%,10%,19
COc1ccc(OC)c(NC2=NCCS2)c1,/,-10%,/
C=CCN1CC[C@]23c4c5ccc(O)c4O[C@@H]2/C(=N/N=C2\CC[C@@]4(O)C6Cc7ccc(O)c8c7[C@@]4(CCN6CC=C)[C@@H]2O8)CC[C@@]3(O)C1C5,8%,-8%,/
COc1ccccc1N1C(=O)NC(=O)/C(=C/c2ccc3c4c(cccc24)CC3)C1=O,/,?,21
Oc1ccc([C@H](O)C2CCCCN2)cc1O (some centres undefined),1%,5%[13.5 µM],/
Cc1ccc(N2C(=O)/C(=C/c3ccc(CN(CCC#N)S(C)(=O)=O)o3)C(=O)NC2=S)cc1,22µM*,22µM*,22
CC(C)=CCCC1(C)C=Cc2c(O)c3c(c(CC=C(C)C)c2O1)OC12C(=CC4CC1C(C)(C)OC2(C/C=C(/C)C(=O)O)C4O)C3=O (centres undefined),?,-11%,/
CCOc1cc(C=O)ccc1O,-16%,25µM*,/
O=C(Oc1ccccc1)N1CCC2(CCCN(Cc3ccccc3)C2)CC1,-5%,?,/
Cn1c(CNC(=O)c2ccco2)nnc1SCC(=O)N1c2ccccc2Sc2ccccc21,1%,?,-1
C(=C/c1ccccc1)/CN1CCN(CCOC(c2ccccc2)c2ccccc2)CC1,-9%,-11%,/
O=Cc1ccc(Cl)cc1Cl,-7%,-14%,/
CNc1ccc2oc(C[C@@H]3OC4(CC[C@@H]3C)O[C@H](C(C)C(=O)c3ccc[nH]3)[C@H](C)C[C@H]4C)nc2c1C(=O)O (some centres undefined),-19%,?,/
O=C(O)c1cc[c]([Hg][Cl])cc1,0.28µM*,5.5µM*,/
C#CCO,-2%,22µM*,/
CCc1ccc2nc(N3CCC(C(=O)N4CCC5(CC4)OCCO5)CC3)sc2c1,/,-10%,/
CCC(=O)Nc1ccc(Cl)c(Cl)c1,-26%,-6%,/
C[C@H]1CC[C@@]2(NC1)O[C@@H]1C[C@@H]3[C@@H]4CC=C5C[C@@H](O)CC[C@]5(C)[C@@H]4CC[C@]3(C)[C@H]1[C@@H]2C,-6%,9%[13.5 µM],/
O=C1/C(=C\c2ccccc2)C[C@@]2(O)[C@H]3Cc4ccc(O)c5c4[C@@]2(CCN3CC2CC2)[C@H]1O5,/,0%,/
COc1ccc(OCC(=O)N2CCN(C(C)C)CC2)cc1,-10%,?,-100*
COc1ccc(C2SCC(=O)Nc3c2c(C)nn3-c2ccccc2)cc1 (centres undefined),13µM*,-4%,54
C[C@]12CN(CC[N+](C)(C)C)C[C@]1(C)[C@@H]1CC[C@@H]2O1,2%,0%[13.5 µM],/
SMILES,HPGD inh,ALDH1A1 block,PNC assembly inh
O=c1cccc2n1CC1CC2CN(CCO)C1 (centres undefined),-8%,2%,/
O=C/C=C/c1ccccc1,-9%,13µM*!,/
C=C1[C@@H]2CC[C@H]3[C@@]4(C)C[C@@H](O[C@@H]5O[C@H](CO)[C@H](OS(=O)(=O)O)[C@@H](OS(=O)(=O)O)[C@@H]5OC(=O)CC(C)C)C[C@@H](C(=O)O)[C@H]4CC[C@@]3(C2)[C@H]1O,-8%,12%[20.9 µM],/
COC(=O)CCC(=O)Nc1sc(Cc2ccccc2)c(C)c1C(N)=O,/,2µM*,/
CCCCCCCC(=O)OCC(COC(=O)CCCCCCC)OC(=O)CCCCCCC,-6%,?,/
NC[C@@H](O)CSP(=O)(O)O,-7%,6%[13.5 µM],/
O=C(Nc1cccc(OC(=O)N2CCOCC2)c1)N1CCOCC1,-5%,6%,?
CC1=C(/C=C/c2ccccc2)CCN(C)C1,-10%,11µM*,23
Cc1cccc(N2C(=O)NC(=O)/C(=C/c3ccc(N4CCOCC4)cc3)C2=O)c1,/,11µM*,/
Cc1cc(NC(=O)CCl)on1,/,3.5µM*,/
O=C(COc1ccc(Cl)cc1)N1CCN(Cc2ccccc2)CC1,1%,1%,23
CCS(=O)(=O)N1CCN(C2CCC(C)CC2)CC1 (centres undefined),-9%,?,-22
COC(C/C=C/C=C/CC/C=C\CC(C)/C=C\C(=C/C(=O)O)CC(=O)O)/C(C)=C\C=C(/C)C(=O)O (centres undefined),/,0%,/
CC(C)C#N,-14%,16%,/
O=C(CNC(=O)c1ccccc1Cl)Nc1ccc(Br)cc1C(=O)c1ccccc1,28µM*,-5%,32

# Compound activity deposited in PubChem by National Center for Advancing Translational Sciences (NCATS).
